# Assay outcomes deposited in PubChem by National Center for Advancing Translational Sciences (NCATS).
# D1 potentiator – Potentiators of Human D1 Dopamine Receptor: qHTS | potentiation, % at 10 µM | HEK293 TREx D1 cells, calcium flux, dopamine EC20 potentiation | D(1A) dopamine receptor (Homo sapiens), P21728 | AID 504651, 2011 | actives 0.036% (n = 360,000); in the data active = potentiation above about 30%; note: 0% is about no effect
# Target sequence (P21728 whole entry, looked up): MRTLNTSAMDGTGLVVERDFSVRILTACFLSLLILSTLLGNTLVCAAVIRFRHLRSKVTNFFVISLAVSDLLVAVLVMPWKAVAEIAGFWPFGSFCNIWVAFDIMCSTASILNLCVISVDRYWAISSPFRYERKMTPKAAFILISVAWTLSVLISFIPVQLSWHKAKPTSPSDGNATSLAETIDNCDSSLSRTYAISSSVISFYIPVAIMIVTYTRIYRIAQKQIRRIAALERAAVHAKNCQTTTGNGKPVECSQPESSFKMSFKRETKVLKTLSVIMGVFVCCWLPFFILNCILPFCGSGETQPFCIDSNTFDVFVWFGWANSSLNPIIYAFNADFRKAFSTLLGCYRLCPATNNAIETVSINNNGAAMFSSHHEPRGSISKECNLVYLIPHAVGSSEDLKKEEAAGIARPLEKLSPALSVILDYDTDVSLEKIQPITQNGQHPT
# DRD3 agonist – qHTS of D3 Dopamine Receptor Agonist: qHTS; D(3) dopamine receptor (Homo sapiens), P35462; D3R DiscoveRx beta-arrestin cells, luminescence, 90 min; max activation, %; actives 0.58% (n = 410,000); AID 652048, 2013; in the data active = max activation above about 30%; note: 0% is about no effect
#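 Agonist-mode cell screen: cells plated at 1500/well and incubated overnight at 37 °C, then exposed to library compounds for 90 min at 37 °C. Detection reagent was added for 30–60 min at room temperature, and luminescence was read.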
# D3 antag – qHTS of D3 Dopamine Receptor Antagonist: qHTS; D(3) dopamine receptor (Homo sapiens), P35462; actives 2.5% (n = 360,000); max response, negative = inhibition, %; D3R cells, DiscoveRx beta-arrestin luminescence, antagonist mode; stronger effect = lower value; in the data active = max response below about -50%; note: % is set by controls: 0 for no effect and ±100 for the full control effect
#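 Cells expressing the human receptor were seeded at 1500 cells/well, incubated overnight at 37 degrees C in 5% CO2, then exposed to library compounds with dopamine controls for 90 minutes at 37 degrees C before luminescent detection.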
# D1 antagonist – Antagonist of Human D 1 Dopamine Receptor: qHTS; D(1A) dopamine receptor (Homo sapiens), P21728; HEK293 TREx D1 cells, calcium flux, dopamine EC80; stronger effect = lower value; activity change, negative = inhibition, % at 10 µM; actives 3.2% (n = 360,000); AID 504652, 2011; in the data active = activity change below about -30%; note: % is set by controls: 0 for no effect and ±100 for the full control effect
#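 Tetracycline-induced HEK293 Trex D1 cells, force-coupled to calcium, dye-loaded; compounds added and read 180 s, then EC80 dopamine added and calcium flux tracked kinetically another 180 s.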
# D1 ag – Allosteric Agonists of the Human D1 Dopamine Receptor: qHTS; HEK293 T-REx D1 cells, calcium flux, agonist mode; activation, % at 2 µM; actives 1% (n = 360,000); AID 504660, 2011; in the data active = activation above about 30%; note: 0% is about no effect
#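 Tetracycline-induced HEK293 TREx D1 cells, force-coupled to calcium signalling, were dye-loaded with a no-wash calcium kit. Compound was pin-added after a 10 s baseline. Fluorescence was read kinetically at 1 cycle/s for 180 s, with calcium rises flagged as agonism.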
# Numbers without * were called inactive; ? = inconclusive; . = not tested or not shown. An excerpt weighted towards active compounds, which were near 6% of everything screened.
SMILES,D1 potentiator,DRD3 agonist,D3 antag,D1 antagonist,D1 ag
CCCc1sc(N)nc1-c1ccc(C)cc1,-4.0,9.0,0.0,-59.7*,3.9
CCOC(=O)c1ccc(NC(=O)c2oc(=O)c3ccccc3c2-c2ccccc2)cc1,-0.5,0.7,.,-48.2*,4.6
CCOC(=O)c1cnc(-c2ccccc2)nc1N1CCOCC1,-3.8,-1.8,1.4,-0.7,0.0
C=CCc1cc(Cl)ccc1OCCN1CC(C)OC(C)C1 (stereo not given),1.3,-36.8,?,-1.2,3.8
CCOc1ccc(OCCNC2CCCC2)cc1,-10.8,-3.5,-60.0*,1.4,4.0
CCOc1ccc(-c2c(C(=O)N/N=C(\C)c3cccs3)nnn2-c2nonc2N)cc1,-2.6,0.0,6.8,32.8,43.6*
CC(=O)Nc1cccc(-c2ccnc3c2CC(C)(C(=O)Nc2ccccc2)O3)c1 (stereo not given),.,2.6,1.1,.,.
CN(C)Cc1csc(NC(=O)Nc2ccccc2Oc2ccccc2)n1,.,-0.1,-8.5,.,.
O=[N+]([O-])c1cc(C(F)(F)F)cc([N+](=O)[O-])c1NCCNC(=S)Nc1ccc(Cl)c(Cl)c1,0.3,-7.8,-16.7,-31.5*,11.2
Cc1cc(Br)ccc1NC(=O)CN(C)C(=O)C1CSC2(C)CCC(=O)N12 (stereo not given),.,5.8,23.0,-33.1*,2.2
C=C1C(=O)OC2C=C(CO)C3OC3C3OC3(C)CC(OC(=O)/C(=C/C)COC(C)=O)C12 (stereo not given),.,-15.1,-81.1*,.,.
CN1CCN(C(c2ccccc2)c2ccc(Cl)cc2)CC1 (stereo not given),-4.2,-91.4,-92.1*,3.6,8.8
COc1ccc(C(=O)N/N=C/c2ccc(N(C)c3ccccc3)cc2)cc1,.,-9.3,5.2,.,.
CC1CCN(c2nnc(-n3cccc3CNc3cccc(F)c3)s2)CC1,-8.1,2.0,.,-16.6,1.1
N#C/C(=N\Nc1cccc(C(F)(F)F)c1)C(=O)c1ccsc1,-2.9,6.4,-5.9,-32.4*,22.3
CC(C)(C)c1ccc(-c2nc(SCC(=O)Nc3ccc(Cl)cc3)[nH]c(=O)c2C#N)cc1,-2.4,-7.4,.,-11.3,131.7*
CCNC(=O)CSc1nc(-c2ccc(F)cc2)cs1,-6.7,2.4,9.8,-30.6*,0.3
Cc1ccccc1C(=O)NNC(=S)NC(=O)c1ccccc1,-0.7,-4.9,-10.1,-37.3*,279.3*
CN1CCN(c2nc(NCc3ccco3)nc(N)c2[N+](=O)[O-])CC1,-3.6,-17.9,-80.4*,-5.7,2.3
CS(=O)(=O)N1CCCC(C(=O)NCCCN2CCc3ccccc3C2)C1 (stereo not given),-2.8,-30.3,?,3.7,3.3
Cc1cc(C(=O)Nc2cnc3ccccc3c2)ccc1[N+](=O)[O-],0.1,-0.8,5.4,-60.1*,0.6
COCCCNC(=O)C1CCN(c2nnc(-n3cccc3CNc3ccc(C)cc3)s2)CC1,-5.8,3.2,.,-1.0,-0.2
CC(C(=O)OCC(=O)Nc1ccccc1OC(F)F)N1C(=O)C2CC=CCC2C1=O (stereo not given),.,-1.1,-17.0,.,.
COc1ccc(CCn2c(C(C)C)nc3oc4ccccc4c(=O)c3c2=O)cc1,-10.7,4.7,-0.4,-5.7,0.4
O=C(Nc1ccc(N2CCN(C(=O)c3ccccc3)CC2)c(Cl)c1)c1ccco1,-5.3,4.8,18.2,-33.4*,3.9
SMILES,D1 potentiator,DRD3 agonist,D3 antag,D1 antagonist,D1 ag
C[C@@H]1COc2cc(N3CCC[C@H]3CO)ccc2S(=O)(=O)N1,.,5.9,2.6,.,.
COc1ccccc1N(CC(N)=O)S(=O)(=O)c1ccc(C)cc1,-7.0,9.4,-76.5*,-3.5,2.4
NC(=O)N1CCN(CCCN2c3ccccc3Sc3cc(Cl)ccc32)CC1,.,-7.1,-69.0*,.,.
CCOc1ccc(OCC)c(NS(=O)(=O)c2c(C(=O)N3CCC(C)CC3)c(C)n(C)c2C)c1,1.1,-5.5,.,-9.3,1.3
Cc1ccccc1CS(=O)(=O)c1nnc([C@H](CC(C)C)NC(=O)OC(C)(C)C)o1,-0.7,-59.1,-65.9*,-16.8,2.6
COc1ccc(C(c2c(NC(C)=O)sc3c2CCCC3)N2CCN(CCO)CC2)cc1OC (stereo not given),1.8,0.9,6.4,-11.2,6.0
COc1ccc(CCNS(=O)(=O)c2c(C)nc3scc(C)n3c2=O)cc1OC,0.6,-5.6,6.8,-0.3,-1.9
CN(C)CCNC(=O)c1ccc2c(=O)n(Cc3ccc(Cl)cc3)c(=S)[nH]c2c1,-0.7,1.0,-57.7*,-3.4,5.9
CCOc1ccc(C[C@H]2NC(=O)CCSSC[C@@H](C(=O)N3CCC[C@H]3C(=O)N[C@@H](CCCN)C(=O)NCC(N)=O)NC(=O)[C@H](CC(N)=O)NC(=O)[C@H]([C@@H](C)O)NC(=O)[C@H]([C@@H](C)CC)NC2=O)cc1,.,3.1,.,.,.
O=C(Nc1ccccc1Cl)c1ccc(=O)[nH]n1,-7.6,-1.3,2.2,11.3,0.5
NC(=O)C1CCN(C(=O)COc2ccc3ccccc3c2Br)CC1,-6.8,-19.2,-27.0,-64.3*,3.2
CC1(c2nnnn2-c2ccc3c(c2)OCCO3)CCC(=O)N1Cc1ccc(F)cc1 (stereo not given),.,9.2,-5.4,.,.
O=C(Nc1ccc2c(c1)OCCO2)C(c1ccnc2ccccc12)N1CCN(C/C=C/c2ccccc2)CC1 (stereo not given),.,-9.1,-10.9,.,.
CCOC(=O)c1ccc(NC(=S)N(CCCN2CCCC(C)C2)Cc2ccco2)cc1 (stereo not given),-5.2,-30.8,?,-38.6*,26.3
COc1ccc(C(CNC(=O)C(CCSC)NC(=O)c2ccccc2Cl)N2CCCC2)cc1 (stereo not given),9.8,-8.0,-20.4,7.6,-0.2
COc1ccc(CNC(=O)/C=C/c2ccc(OCCCF)cc2)cc1,.,-0.6,0.0,.,.
Cc1cc(C(=O)COC(=O)C2=NNC(=O)CC2)c(C)n1-c1cccc(C(F)(F)F)c1,-2.1,40.5*,19.7,-16.9,9.1
Cc1ccc(C)c(OCCOCCN2CCOCC2)c1,-8.6,-18.1,-56.0*,-3.8,1.7
COc1cccc(-c2nc(CS(=O)(=O)CC(=O)Nc3cc(F)ccc3F)c(C)o2)c1,0.4,-7.8,-0.8,-11.8,5.9
OCCO[C@@H]1[C@@H](O)[C@H](O)[C@@H](CO)O[C@@H]1O,.,7.4,.,.,.
CCN(CC)c1ccc(/C=C2/C(=O)c3ccc(C(=O)O)cc3C2=O)cc1,-0.5,-11.5,-56.2*,-5.6,260.9*
COc1ccc(-c2cnc3c(NC(C)=O)cc(-c4ccc(C(=O)N5CCOCC5)cc4)cn23)cc1OC,.,0.7,155.5,.,.
O=C(COc1ccc(Br)cc1)NNC(=S)NCc1ccccc1,-2.2,-10.9,-67.6*,16.9,-2.0
O=[N+]([O-])c1ccc(/C=N/NC(=S)Nc2ccccc2F)o1,-4.0,5.7,?,-53.1*,3.5
